Screening results (PubChem)
EBV LMP1 NFkB: EBV LMP1-driven NF-kappaB luciferase reporter inhibitors, primary screen, cell-based, luminescence, single point; LMP1-induced NF-kappaB luciferase reporter cells; inhibition, % at 12.5 µM; 0.69% of 350,000 active; AID 504558, 2011; in the data active means inhibition above about 41%; inconclusive means no clear call, values can overlap the other calls;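 further: 0% = neutral control wells and 100% = reference inhibitor control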
Env fusion inh: inhibitors of HIV-1 Env-driven cell-cell fusion, primary screen, HeLa-JRFL effector, CEM21 target cells, luciferase; 1.1% of 360,000 active; inhibition, % at 12.3 µM;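 active means mean replicate inhibition score of at least 50 and every replicate individually at or above 50; inconclusive means only one of the two criteria met; inactive means mean below 50 and not all replicates reaching 50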;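 further: 0% = plate neutral controls and 100% = maraviroc near 300 nM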
PAX8 reporter: inhibitors of PAX8-driven TPO luciferase reporter, primary screen, RMG-I cells, single concentration | 1.2% of 360,000 active | inhibition, % at 12.6 µM | SteadyGlo, 24 h | AID 652154, 2013;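 active means mean replicate inhibition at least 60% with every replicate also reaching 60%; inconclusive means only one of the two criteria is met; inactive means mean below 60% and not all replicates reaching 60%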;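 further: luciferase light reporting Pax8 driven TPO promoter activity; plate controls were median of neutral control wells for no effect and mitoxantrone controls for full effect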
N-glyco inh: increase of ERlucT glycosylation luciferase signal, primary screen, N-linked glycosylation inhibitor project, D54 ERlucT cells, luminescence, set 2 | D54 ERlucT glycosylation luciferase reporter, 24 h; percent of 100 nM tunicamycin response | reporter increase, % at 12.5 µM | 0.23% of 360,000 active | AID 588692, 2011;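 active means mean luciferase reporter signal, scaled so untreated is 0 and the glycosylation-blocking control 100, at or above a set limit in every replicate; inconclusive means mean reaches the limit but not every replicate does; inactive means mean below the limit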;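 further: luciferase carries N-glycosylation sites so blocking glycosylation raises the light; 0% = median of neutral control wells and 100% = median of 100 nM tunicamycin wells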
Shn3 3UTR inh: reduction of Shn3 3'UTR firefly luciferase signal, primary screen, Schnurri-3 inhibitor project, cell-based, Clone20 osteoblasts, set 2; Clone20 osteoblast Shn3 3'UTR firefly luciferase, 24 h; inhibition, % at 12.5 µM; 0.52% of 360,000 active;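 active means mean inhibition of at least 75% with every replicate also reaching 75%; inconclusive means mean inhibition at least 75% but some replicate below; inactive means mean inhibition below 75%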;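 further: 0% = median of neutral control wells and 100% = pilot-screen positive control compound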
NSD2 inh: NSD2 histone methyltransferase inhibitors, primary screen, biochemical, AlphaScreen, single concentration, set 2. Histone-lysine N-methyltransferase NSD2 (Homo sapiens), O96028. NSD2 peptide methylation, 120 min. inhibition, % at 12.5 µM. 0.54% of 310,000 active. AID 743445, 2014; in the data active means inhibition above about 50%
The depositor's hits bear a star; ? = inconclusive; · = no result shown; [ ] = another dose, or the depositor's remark. Hits are enriched below; roughly 2.8% of the tested compounds scored in any of these assays.

SMILES	EBV LMP1 NFkB	Env fusion inh	PAX8 reporter	N-glyco inh	Shn3 3UTR inh	NSD2 inh
C=CCN1C(=O)C2(C(C(=O)OCC)=C(N)Oc3ccccc32)C2=C1CCCC2=O (stereo unspecified)	4	-27	·	0	-5	-2
COc1ccc(C#Cc2ccc([C@@H]3[C@H](CO)N4CCCCN(C(=O)Cc5ccccc5)C[C@@H]34)cc2)cc1	·	·	-3	·	·	·
O=C(O)C[C@H]1CC[C@@H]2NC[C@H](O)COC[C@H]2O1	·	-11[16.7 µM]	1	·	·	·
O=C(Cc1cccnc1)N1CCCCN2[C@@H](CO)[C@H](c3ccc(/C=C/c4ccccc4)cc3)[C@@H]2C1	·	·	-27	·	·	·
COc1cc2c(c(OC)c1OC)-c1ccc(O)cc1[C@@H](NC(C)=O)CC2	9	-246	90*	23	21	·
CN1[C@@H](CO)[C@@H]2c3ccccc3NC[C@@H]21	·	·	2	·	·	·
c1cc(OCCN2CC2)ccn1	-3	·	-18	-4	-11	2
CCCNC(=O)[C@@H]1[C@@H](CO)[C@@H]2Cn3c(cccc3=O)[C@H]1N2CCC	·	·	-1	·	·	·
CC12CCC(=O)C=C1CCC1C2CCC2(C)C(O)CCC12 (stereo unspecified)	5	·	·	-2	6	·
O=C(CSC1c2ccccc2-c2ccccc21)N/N=C/c1ccccc1O	29	61*	·	-4	70	0
O=C(N/N=C/c1c(O)n(C2CCCCC2)c(=S)[nH]c1=O)c1ccccc1O	42*	-77	-6	1	1	-3
C[C@]12CC[C@H]3[C@@H](CC[C@]4(O)C[C@@H](O)CC[C@]34C=O)[C@@]1(O)CC[C@@H]2C1=CC(=O)OC1	38	-39	111*	-19	2	·
O=C(Cc1cccnc1)N1CCCCN2[C@H](C1)[C@H](c1ccc(/C=C/c3ccccc3)cc1)[C@@H]2CO	·	·	81*	·	·	·
CCC(=O)O[C@H]1CC[C@H]2[C@@H]3CCC4=CC(=O)CC[C@]4(C)[C@H]3CC[C@]12C	87*	·	·	-4	13	·
COc1cc2c(c(OC)c1OC)-c1ccc(O)cc1C(NC(C)=O)CC2 (stereo unspecified)	-5	-130	80*	10	25	0
O=c1[nH]c2ccccc2n1C1CCN(C(c2ccccc2)c2nnnn2-c2ccc3c(c2)OCCO3)CC1 (stereo unspecified)	·	13	81*	-13	73	·
S=C(NCCc1ccccc1)N1Cc2cc(N3CCCCC3)ccc2-n2nncc2C1	·	75*	4	-1	12	·
CCN1C[C@]2(COC)CC[C@H](OC)[C@@]34C1[C@]1(OCO[C@@]15C[C@H](OC)[C@H]1C[C@@H]3[C@@H]5[C@H]1OC)[C@@H](O)[C@H]24	56*	11	-18	22	89*	·
O=C(Cc1cccnc1)N1CCCCN2[C@H](CO)[C@H](c3ccc(C#CC4(O)CCCC4)cc3)[C@H]2C1	·	·	-22	·	·	·
O=C(Cc1ccccn1)N1CCCCN2[C@H](CO)[C@H](c3ccc(-c4ccccc4F)cc3)[C@H]2C1	·	·	-10	·	·	·
O=C(Cc1ccccn1)N1CCCCN2[C@@H](CO)[C@H](c3ccc(-c4ccccc4F)cc3)[C@@H]2C1	·	·	67*	·	·	·
O=c1[nH]c2ccccc2n1C1CCN(C(c2cccs2)c2nnnn2-c2ccc3c(c2)OCCO3)CC1 (stereo unspecified)	·	34	96*	-4	61	·
O=C(Cc1cccnc1)N1CCCCN2[C@H](CO)[C@H](c3ccc(C#CC4CC4)cc3)[C@@H]2C1	·	·	8	·	·	·
N#Cc1ccc(-c2ccc([C@H]3[C@@H](CO)N4CCCCN(C(=O)Cc5ccccc5)C[C@@H]34)cc2)cc1	·	·	3	·	·	·
COC(=O)[C@H]1[C@H](CO)[C@H]2Cn3c(ccc(-c4ccccc4F)c3=O)[C@@H]1N2Cc1cccnc1	·	·	-22	·	·	·
SMILES	EBV LMP1 NFkB	Env fusion inh	PAX8 reporter	N-glyco inh	Shn3 3UTR inh	NSD2 inh
C#C[C@]1(O)CC[C@H]2[C@@H]3CCC4=CC(=O)CC[C@]4(C)[C@H]3CC[C@@]21C	81*	·	-1	-1	6	·
CC(C)(C)c1cc(C=C(C#N)C#N)cc(C(C)(C)C)c1O	24	-16	109*	-13	93*	·
CC12CCC3C(CCC4(O)CC(O)CCC34C=NO)C1(O)CCC2C1=COC(=O)C1 (stereo unspecified)	62*	105*	109*	-17	11	-1
COc1cccc2c1C(=O)c1c(O)c3c(c(O)c1C2=O)CC(O)(C(C)=NO)CC3OC1CC(N)C(O)C(C)O1 (stereo unspecified)	42*	-346	-16	-5	36	28
O=c1[nH]c2ccccc2n1C1CCN(C(c2ccccc2OC(F)(F)F)c2nnnn2-c2ccc3c(c2)OCCO3)CC1 (stereo unspecified)	·	-13	94*	-10	-1	·
CCC(=O)N1[C@@H]2c3ccc(-c4ccc(F)cc4)c(=O)n3C[C@H]1[C@H](CO)[C@H]2C(=O)OC	·	8[16.7 µM]	-3	·	·	·
BrCCc1ccccc1	-3	·	·	2	9	·
CCCNC(=O)N1[C@@H]2c3ccc(-c4ccccc4OC)c(=O)n3C[C@H]1[C@H](CO)[C@H]2C(=O)O	·	·	-3	·	·	·
c1cnc(OCCN2CC2)cn1	-6	17	87*	-2	-7	-1
CC(C)N1CC=C(c2c[nH]c3ccccc23)CC1	10	·	·	3	1	-2
COCCCNC(=O)c1c(NC(=O)c2ccccc2Cl)n(Cc2ccccc2)c2nc3ccccc3nc12	1	-21	·	-3	-14	1
O=c1[nH]c2ccccc2n1C1CCN(C(c2nnnn2-c2ccc3c(c2)OCCO3)C2CC2)CC1 (stereo unspecified)	·	49	86*	-4	12	·
N#Cc1cccc(-c2ccc([C@@H]3[C@H](CO)N4CCCCN(C(=O)Cc5ccncc5)C[C@@H]34)cc2)c1	·	·	7	·	·	·
O=C1CNC[C@H]2[C@@H](c3ccc(Br)cc3)[C@H](CO)N12	·	·	-24	·	·	·
CN(C)CC#Cc1ccc([C@H]2[C@@H](CO)N3CCCCN(C(=O)Cc4ccccn4)C[C@H]23)cc1	·	·	-4	·	·	·
O=S1(=O)N(CCN2CC=C(c3c[nH]c4cc(F)ccc34)CC2)c2cccc3c2N1CCC3	0	?	85*	-3	0	·
COc1ccc(OC(=O)N(C)C[C@@H]2OCc3ccccc3-c3c(n(C)c4ccccc34)C(=O)N([C@@H](C)CO)C[C@@H]2C)cc1	·	·	17	·	·	·
